The entries come from a sample that favours hits as a whole.
Pf apPOL block – Pf-apPOL DNA polymerase inhibition | Recombinant Pf-apPOL, molecular beacon fluorescence, 1.5 h | inhibition, % at 10 µM | 0.25% of 210,000 active | AID 1794808
mHTT CaM bind – mHTT-calmodulin interaction abrogation; P42858; AlphaScreen His-mHTT/GST-CaM binding, luminescence; inhibition, % at 15 µM; 3.6% of 190,000 active; AID 1671202;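 further: 0% = both proteins with DMSO and 100% = one protein alone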
An asterisk follows results filed as active; . = no result shown. No stated cut-off is given here; in the data, active means inhibition above about 50%; inactive means the rest.

SMILES | Pf apPOL block | mHTT CaM bind
CC1(C)CCC(C)(C)c2cc3c(cc21)C(C)(C)CCC3(C)C | -8 | .
N#CC1=C(N)Oc2n[nH]c(-c3cccs3)c2C1c1cccs1 (stereo not drawn) | 2 | 7
COc1ccc(N=c2scc(-c3ccc(OC)cc3)n2CCN2CCOCC2)cc1 | 3 | 36
Cc1cc(OCC(=O)Nc2ccccc2Br)nc(N2CCC(C)CC2)n1 | 1 | -8
CC(C)(C)N=C1Nc2ncccc2NC12CCCN(C(=O)Cc1cccnc1)C2 (stereo not drawn) | -3 | 5
Cc1cc(OCC(=O)N2N=C(c3ccccc3)CC2(O)C(F)(F)F)ccc1Cl (stereo not drawn) | -12 | 100*
CN(C)c1ncncc1N1CCC(C(=O)N2CCN(C3CCCCC3)CC2)CC1 | -13 | 1
COC(=O)c1n[nH]nc1[N+](=O)[O-] | . | -1
COc1ccccc1C1CC(c2ccc(F)cc2)Nc2nc(N)nn21 (stereo not drawn) | -3 | 62*
Cc1ccc2nc(NC(=O)C3CC(=O)N(CCc4c[nH]c5ccc(F)cc45)C3)sc2c1 (stereo not drawn) | -1 | 91*
CC(=O)N1CCC2(CC1)Nc1cccnc1NC2=NCc1ccccc1 | -5 | 1
Cn1cc([N+](=O)[O-])c(C(=O)Nc2cccc3c2C(=O)c2ccccc2C3=O)n1 | -1 | -1
CCN(CC)c1ccc(CNC(=O)c2ccc3[nH]c4c(c3c2)CN(C(C)=O)CC4)cc1 | 0 | 69*
O=[N+]([O-])c1cccc(C=Nc2ccc(I)cc2)c1O | -4 | 3
Cc1cccc(COC[C@H](Cc2ccccc2)N2CCN(C(=O)c3ccc(C(F)(F)F)cc3)CCC2=O)c1 | -5 | 99*
CCCCOc1ccc(-c2[nH]ncc2Oc2ccccc2)c(O)c1 | -10 | 93*
Cc1ccc(CNC(=O)N2CCC3(CC2)Nc2ccccc2-n2cccc23)cc1 | -3 | 77*
c1ccc(-c2ccc(C3CC(c4cccs4)n4ncnc4N3)cc2)cc1 (stereo not drawn) | -8 | 55*
COc1ccc(NC(=O)c2c(NCc3ccccn3)sc3c2CCC3)cc1 | -17 | 59*
O=C1C(Nc2cccc(I)c2)=C(N2CCCCC2)C(=O)c2ccccc21 | 24 | 92*
O=C(CN1CCC(c2nnc(-c3ccco3)s2)CC1)c1ccc(Cl)cc1 | 4 | 72*
Cc1noc(C)c1C1CCCN1C(=O)c1cccc(C(F)(F)F)c1 (stereo not drawn) | 3 | -3
COc1ccc(NC(=O)CSC2=NC(=O)CC(C)=N2)cc1 | 76* | -1
O=C(O)CCC(=O)Nc1nnc(-c2cccs2)s1 | -7 | -2
CCCCC[C@H](C)N1C[C@H](COCc2ccccc2)Oc2cc(N3CCC[C@H]3CO)ccc2S1(=O)=O | -11 | 36
SMILES | Pf apPOL block | mHTT CaM bind
COc1ccc(Nc2cc(C)nc3c(C)ccc(N)c23)cc1OC | -28 | 17
CC1CN(C(=O)Cn2ccnc2)CC1c1nc(-c2ccncc2)no1 (stereo not drawn) | -8 | 5
Cc1ccccc1NC(=O)CN1C(=O)C(c2ccc(F)cc2)=NC12CCCCC2 | -1 | 50*
Cc1cc(C)c(C2=NC(c3ccccc3)(c3ccccc3)c3ccccc3N2)c(=O)[nH]1 | -8 | 32
O=C1c2cccc(N3CCOCC3)c2C(=O)c2cccc(Cl)c21 | -71 | 84*
Cn1nc(-c2cccc(NC(=O)c3ccc(S(=O)(=O)N4CCCC4)cc3)c2)ccc1=O | 2 | 3
O=c1oc2ccccc2cc1-c1cccc(N=Cc2ccccc2O)c1 | -3 | 6
COCCn1c(CC2CCN(C(=O)c3ccsc3)C2)nc2cccnc21 (stereo not drawn) | 0 | 0
Cc1ccc(O)c(NC(=O)CSc2n[nH]c(C)c2[N+](=O)[O-])c1 | 11 | 13
CS(=O)(=O)N1CCC(C(=O)N2CCN(c3cc(-c4ccccc4)ncn3)CC2)CC1 | -9 | 0
O=C(O)c1cccc(NC2=CC(=NS(=O)(=O)c3cccs3)c3ccccc3C2=O)c1 | 22 | 44
COc1cccc(C2=NC(c3ccc(F)cc3)NC(c3ccc(OC)cc3O)C2)c1 (stereo not drawn) | -5 | 53*
CC(=O)Nc1ccc(-c2noc(C3CCCN(C(=O)Cc4cccc(F)c4)C3)n2)cc1 (stereo not drawn) | -1 | -1
CC1CCCN(Cc2c(O)ccc3c2OC(=Cc2cccnc2)C3=O)C1 (stereo not drawn) | -5 | 3
O=C(NCc1ccco1)/C(=C\c1ccc2c(c1)OCO2)NC(=O)c1ccc(Br)o1 | -4 | 3
O=C(Nc1c(F)c(F)c(F)c(F)c1F)c1ccccc1 | -9 | -10
Cc1ccc(OCC(O)CN2CCN(c3ccc(F)cc3)CC2)cc1C (stereo not drawn) | -4 | 36
CCC(=O)NCCc1csc(C2CCN(C(=O)c3c(F)cccc3Cl)CC2)n1 | -2 | 0
Cc1cc(I)cc2c1NC(c1ccc(F)cc1)C1CC=CC21 (stereo not drawn) | 0 | 54*
Cn1c(N2CCC(C(=O)NCc3ccccc3)CC2)cc(=O)n(C)c1=O | 2 | 27

Screening results from PubChem BioAssay.
